SMN2 splice enh: qHTS Assay for Enhancers of SMN2 Splice Variant Expression | HEK293 SMN2-luciferase splicing reporter, luminescence, 30-36 h | Potency, µM (highest dose often 46.1 µM), for inactives: at the highest dose activity change, positive = activation, hits mostly activators | 210,000 tested, 2.8% active | AID 1458, 2008; note: % of control where 0% means no effect; nearly all actives have a fitted effect of over 55% in size
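qHTS luciferase splicing reporter: luminescence rises when SMN2 exon 7 is included in transfected HEK293 cells. Compound exposure lasted 30-36 h at 37C, with 4.5 mM final sodium butyrate as control, followed by a ONE-Glo read.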
Rab9 prom act: qHTS Assay for Rab9 Promoter Activators; Huh7 Rab9 promoter-luciferase reporter, luminescence, 24 h; Potency, µM (series often up to 9.22 µM), for inactives: at the highest dose activation, negative = inhibition, usual class: activators; 320,000 tested, 2.8% active; AID 485297, 2010; note: % of control where 0% means no effect; nearly all actives have a fitted effect of over 60% in size
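Quantitative HTS format; Huh7 Rab9-luciferase reporter cells (1500/well) receive compound 2 h post-plating, incubate 24 h at 37 °C, then get luciferase reagent for 10 min before luminescence reading.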
ELG1 genotoxic: qHTS screen for small molecules that induce genotoxicity in human embryonic kidney (HEK293T) cells expressing luciferase-tagged ELG1 | HEK293T ELG1-luciferase reporter, luminescence, 16 h | Potency, µM (titrated, usually from 46 µM), for the others: top-dose activity change, positive = activation, usual class: activators | 330,000 tested, 1.3% active; note: % of control where 0% means no effect; nearly all actives have a fitted effect of over 60% in size
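ELG1-luciferase HEK293T cells, 2,000/well; compound pinned in; 16 hr, 37 °C, 5% CO2; ONE-Glo, 30 min RT; luminescence on CCD imager.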
p53 reactivation: qHTS assay for re-activators of p53 using a Luc reporter. H1299 p53-A138V BP100-luciferase reporter, luminescence, 24 h. Potency, µM (series often up to 92.2 µM), without a hit: at the highest dose activity change, positive = activation, hits mostly activators. 320,000 tested, 0.063% active. AID 504706, 2011; note: % of control where 0% means no effect; nearly all actives have a fitted effect of over 45% in size
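H1299 (p53-null), stable ts p53-A138V + BP100-Luc; 1000 cells/well, Opti-MEM/10% FBS; cpd 4 pt, 1:5; 24 h, 37 deg C, 5% CO2; detection reagent 10 min RT; luminescence.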
NPC1 prom act: qHTS Assay for NPC1 Promoter Activators | Huh7 NPC1 promoter luciferase reporter, 24 h | Potency, µM (highest dose often 9.22 µM), for inactives: at the highest dose activation, usual class: activators | AID 485313, 2010 | 320,000 tested, 2.4% active; note: % of control where 0% means no effect; nearly all actives have a fitted effect of over 60% in size
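Cells: Huh7 expressing luciferase under the NPC1 promoter, 1500/well. Seeded 2 h, compound added, incubated 24 h at 37 °C. Luciferase reagent, 10 min ambient, then luminescence.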
FLuc counter: qHTS profiling assay for firefly luciferase inhibitor/activator using purifed enzyme and Km concentrations of substrates (counterscreen for miR-21 project). Luciferin 4-monooxygenase (Photinus pyralis), P08659. Potency, µM (doses to about 57.5 µM), for inactives: top-dose activity change, negative = inhibition, hits mostly inhibitors. 360,000 tested, 6.9% active. purified FLuc, Km substrates, luminescence inhibition;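 note: plate controls were vehicle for no effect and reference inhibitor for full effect; nearly all actives have a fitted effect of over 55% in size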
Target sequence (P08659 whole entry, looked up): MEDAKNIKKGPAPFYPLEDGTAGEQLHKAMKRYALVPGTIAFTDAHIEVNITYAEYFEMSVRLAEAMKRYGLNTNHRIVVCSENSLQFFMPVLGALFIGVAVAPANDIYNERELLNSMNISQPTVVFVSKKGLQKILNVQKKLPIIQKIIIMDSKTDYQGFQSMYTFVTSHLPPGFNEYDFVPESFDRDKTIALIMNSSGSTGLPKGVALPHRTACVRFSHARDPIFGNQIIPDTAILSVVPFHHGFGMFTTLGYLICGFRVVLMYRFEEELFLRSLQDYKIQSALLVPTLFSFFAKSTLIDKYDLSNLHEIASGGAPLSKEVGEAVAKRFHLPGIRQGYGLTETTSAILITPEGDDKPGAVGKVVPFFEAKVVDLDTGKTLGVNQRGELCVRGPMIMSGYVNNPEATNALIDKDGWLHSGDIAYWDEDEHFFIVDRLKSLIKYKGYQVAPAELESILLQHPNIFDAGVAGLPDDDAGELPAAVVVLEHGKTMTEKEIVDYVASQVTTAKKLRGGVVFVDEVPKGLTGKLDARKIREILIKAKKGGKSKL
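Purified P. pyralis luciferase, 10 nM final, with Km-level 10 uM D-luciferin and 10 uM ATP in 50 mM Tris acetate pH 7.5, 10 mM Mg acetate, 0.01% Tween-20, 0.05% BSA; 6-point qHTS titration about 60 µM downward; luminescence read.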
* hit, by the source's call; ? = inconclusive; . = not tested or not shown; [ ] = another dose, or the depositor's remark. Most compounds without a hit are left out; they make up all but 7.4% or so of the library. Calls come from the whole dose curve; as a rule, active = well fitted curve in the direction sought with a large enough effect; inconclusive = small, poorly fitted or top-dose-only effect, or another doubt; inactive = no such curve, though single readings can be large; an effect the other way counts as inactive or inconclusive. Potency is the fitted concentration of half-maximal effect.

SMILES | SMN2 splice enh | Rab9 prom act | ELG1 genotoxic | p53 reactivation | NPC1 prom act | FLuc counter
CC[C@H]1[C@@H]2C=C[C@@H]3[C@H]4C/C=C\C(=O)NCCC[C@@H]5NC(=O)C(=C5O)C(=O)CC[C@@H]4C[C@@H]3[C@H]2C[C@H]1C | -68% | . | . | . | . | .
Cc1ccc(NC(=O)CS(=O)(=O)c2nc(-c3ccc(C)cc3)cn2-c2ccc(C)cc2)cc1 | 18µM* | . | . | . | . | ?
CCn1c(NCc2cccs2)nc2ccccc21 | ? | -4% | 9% | 4% | -1% | -13%
Cc1nn(-c2ccccc2)c(C)c1CN | . | -10% | 2% | -1% | -3% | -1%
COc1cc(C=O)ccc1OCc1ccccc1Br | ? | ? | ? | ? | ? | 9.5µM*
COC(=O)c1ccc(C(/C=C/[C@@H](C)C(=O)N(C)Cc2ccccc2)NC(=O)OCc2ccccc2)cc1 (stereo not given in full) | 1% | . | . | . | . | .
Clc1ccccc1-c1nc(N/N=C/c2cccnc2)c2ccccc2n1 | -20% | -1% | -3% | -4% | 3% | 0%
O=C(Nc1ccc(N2CCOCC2)c(Cl)c1)C1CCCCC1 | -12% | 13% | ? | 16% | 18% | ?
CCN1CCN(S(=O)(=O)c2ccc(C(=O)Nc3sc4c(c3C(N)=O)CCN(CC)C4)cc2)CC1 | . | -5% | -1% | ? | 1% | 1%
Cc1ccc(-c2cnn(-c3cccc([N+](=O)[O-])c3)c2N)cc1 | 29% | 3.2µM* | ? | -2% | 2.2µM* | 12µM*
COc1ccccc1N=NC1C(=O)N(C(N)=S)N=C1C (stereo not given) | . | 1% | -5% | . | -1% | ?
O=c1[nH]cnc2cc(-c3ccccc3)sc12 | ? | ? | ? | ? | 3.5µM* | 12µM*
O=C(Nc1ccc(N2CCOCC2)cc1)Nc1cnsn1 | 13µM* | ? | 15% | 10% | ? | 17µM*
COc1ccc(Cn2c(SCC#N)nc3ccc(N4CCOCC4)cc3c2=O)cc1 | ? | 3.5µM* | ? | 23% | 3.5µM* | ?
CCc1ccc(NC(=O)CCS(=O)(=O)c2ccc3c(c2)n(C)c(=O)c(=O)n3C)cc1 | 2% | . | . | . | . | -6%
COc1ccc(NC(=O)c2ccco2)cc1NC(=O)c1cc(Br)ccc1Cl | . | . | . | . | . | -15%
CC1=NN(c2nc3ccccc3[nH]2)C(=O)/C1=C/N(C)C | . | 1.4µM* | -10% | -2% | 1.8µM* | 2.1µM*
CCOC(=O)COc1ccc2c(=O)c(-c3ccccc3)coc2c1 | . | -5% | 2% | -14% | -1% | 17µM*
Cc1nc2oc(C(=O)c3ccc(Br)cc3)c(N)c2c2c1COC(C)(C)C2 | . | 6% | 1% | 9% | 0% | -4%
O=C(Nc1ccccc1)N1CCOCC1 | -15% | 4% | 1% | 4% | -5% | 1%
Cn1cnnc1SCC(=O)Nc1ccc2c(c1)CCC2 | 3% | 5% | 10% | 17% | 14% | -8%
CC(C)Oc1ccc(C(=O)NC(=S)Nc2ccc(Cl)c(C(=O)O)c2)cc1 | . | ? | ? | 7% | ? | 17µM*
CCOC(=O)Cc1csc(N/N=C\c2ccccc2OC)n1 | . | 20% | 8% | -4% | 26% | 11µM*
COC(=O)N1C2=C(c3ccccc3[C@@H]1CC(=O)Nc1ccc(Br)cc1)[C@@H]1C(=O)N(c3ccccc3)C(=O)[C@@H]1[C@H](C)C2 | -4%[9.22 µM] | . | . | . | . | .
Cc1ccc(CCNC(=O)NC(C)(C)C)cc1 | 3.5µM* | ? | 13% | ? | ? | ?
Cc1cc2oc(=O)c(CC(=O)O)c(C)c2c2occ(-c3ccc(F)cc3)c12 | 12% | . | . | . | . | 6.7µM*
COc1ccc(-c2noc(-c3cc(-c4ccc(F)cc4)n[nH]3)n2)cc1 | . | . | . | . | . | 4%

Screening results deposited in PubChem BioAssay by National Center for Advancing Translational Sciences (NCATS).
